Experimental data reported in the supplement of paper PMC6555819.

Assays:
Assay in all cases: PBM binding z-score (relative to random genomic background probes); higher = stronger binding; sequences stand for … in GC…GCGATTGACAGCGTAGAATGAAGG
[1] = tested on: RARb homodimer (NR concentration 270 nM)
Procedure, shortened: (§1)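 Ligand-free nuclear receptor dimers were applied to custom Agilent 4×180K protein-binding microarrays whose double-stranded probes carried direct-repeat seeds, single-nucleotide variants, half-site ablations and random human genomic background sequences in 34-nt variable regions. Incubation lasted 1 h. Binding z-scores were computed against the random background probes from regression-normalized fluorescence.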

[2] = tested on: RARg:RXRa (NR concentration 270 nM, RXRa partner concentration 90 nM)
Procedure, shortened: as §1

[3] = tested on: RARg homodimer (NR concentration 270 nM)
Procedure, shortened: as §1

[4] = tested on: RXRa DBDmut IVT, anti-RXR (DBD mutation: RXRa K156A/R161A, NR concentration 90 nM)
Procedure, shortened: as §1

[5] = tested on: RXRa homodimer (NR concentration 180 nM)
Procedure, shortened: as §1

[6] = tested on: THRa:RXRa (NR concentration 90 nM, RXRa partner concentration 90 nM)
Procedure, shortened: as §1

[7] = tested on: THRa homodimer (NR concentration 90 nM)
Procedure, shortened: as §1

[8] = tested on: VDR homodimer (NR concentration 270 nM)
Procedure, shortened: as §1

| Sequence | PBM binding z-score [1] | PBM binding z-score [2] | PBM binding z-score [3] | PBM binding z-score [4] | PBM binding z-score [5] | PBM binding z-score [6] | PBM binding z-score [7] | PBM binding z-score [8] |
| --- | --- | --- | --- | --- | --- | --- | --- | --- |
| TCTTGTAGATCAAAAGTTAAGAAAGCCGAAGCCT | -0.728 | 0.0681 | -0.147 | 0.742 | 0.126 | -0.34 | -1.33 | -0.181 |
| CCTCGGAGGACAACAGGAGGTCAGAGCTGCCAGA | 3.64 | 3.37 | 2.98 | 0.172 | 1.76 | 2.89 | 1.04 | 1.21 |
| ACTCGGAGGACAAAGGTTAGAGCTACGCCAGTGA | 1.89 | 2.94 | 1.93 | 0.75 | 1.7 | 1.76 | -0.114 | 0.17 |
| AGAATGAGGTTACCAAAGATCAGGGAAACGCTTG | 0.765 | 2.19 | 1.68 | 1.25 | 2.57 | 3.04 | 0.9 | 0.1 |
| TCTCGGAGGACACGAAGGTTAGAGCTTTCCAGAG | 1.26 | 0.969 | 1.89 | 0.169 | 0.126 | 1.59 | 0.277 | -0.226 |
| GAATATAGGTAATACAAGGTGAAAGTCCGATTGT | 1.27 | 0.944 | 0.872 | 0.644 | 0.89 | 4.2 | 1.38 | 0.435 |
| GCGGCTAGGTCAACTGATGGTCAGCTAAAGCTCG | 3.7 | 5.19 | 5.19 | 1.17 | 2.84 | 2.95 | 0.698 | -0.00796 |
| ATTACAGGGTCACTAGGCCAGAGTAGGTACGAAT | 3.38 | 5.4 | 5.25 | 2.67 | 5.24 | 3.48 | 1.5 | 2.93 |
| TCATATAGGGAAATGCTAGGTGAAAGTCCGATCT | 0.336 | 0.235 | 0.101 | 1.66 | 0.678 | 0.846 | 0.365 | 0.19 |
| ACAGACAGGTGATGAAGGTAACTCAGGCTATCAT | 0.446 | 0.303 | 0.521 | -0.295 | 0.205 | 0.774 | 0.267 | -0.205 |
| CCTGCTGGGCCAAAAAGGTCATTGATGCCGATAA | 4.32 | 4.6 | 4.17 | 0.818 | 4.91 | 3.12 | 0.279 | 2.58 |
| CGAACTAGGTAATCCAGGACAGTGAATACATTGA | -0.194 | 0.0775 | 0.29 | 0.502 | -0.0168 | 1.85 | 0.946 | -0.254 |
| TGAATGATGTTATAAGATCAGGGAACGTTGCAAA | -0.648 | 0.116 | 0.244 | -1.01 | 0.153 | -0.185 | -0.281 | -0.22 |
| ACTATTAGTTGACTTAGGGCAACCGGTACGACGC | 1.12 | 0.684 | 0.734 | 0.426 | 0.446 | 1.47 | 0.512 | 0.456 |
| TCTAGTTGGTCAAAGGTCACACAGTCGAAATGCG | 5.27 | 7.05 | 6.38 | 1.73 | 8.22 | 4.12 | 2.06 | 2.98 |
| AGTCAAAGTTCATCTAGGTAACGTGAGATATGCT | 3.97 | 5.63 | 6.26 | 4.74 | 4.89 | 3.05 | 0.297 | 4.95 |
| ACTAGCAGCCCAAGGGTCACTCAAGATTAGTCCG | 3.74 | 3.55 | 3.23 | 0.283 | 3.67 | 2.45 | 0.307 | 0.863 |
| CCAGACCGGTGAAAGGTAACTCAGTCTGGTACGC | 0.414 | 0.36 | -0.096 | -0.727 | 0.696 | 0.429 | -0.178 | -0.186 |
| TCTAGATGGTCACGGAGGTCACACACGACGGGTA | 4.54 | 4.93 | 4.89 | 0.905 | 5.34 | 3.85 | 2.6 | 3.63 |
| CCGACTGGGGCATAAGGTTGCCATAAGCCAGCCC | 0.294 | 0.249 | 0.278 | -0.617 | -0.0266 | 0.276 | -0.00565 | -0.0503 |
| ACTGGCAGGCCAAGGGTCACTCAAGATTAGTCCG | 3.66 | 4.14 | 3.64 | -0.0715 | 3.95 | 2.71 | 0.159 | 1.11 |
| GCTAGGAGGACAAGGTCAGAGCTTTGTCCGTAGA | 3.1 | 3 | 3.49 | 0.861 | 2.29 | 2.83 | 1.21 | 0.639 |
| GCGACTGGGGCATCAGCAGGTTTCCATAACTTAA | 0.345 | -0.102 | -0.261 | 0.099 | -0.0783 | -0.0527 | -0.144 | 0.168 |
| ACAATGAGGTTACCAAAGATCAGGGAAACGCTTG | 1.14 | 2.27 | 2.07 | 1.4 | 2.9 | 2.77 | 1.14 | 0.706 |
| TCTAGTTGGTCACGGAGCTCACACACGACGGGTA | 0.591 | 1.04 | 1.24 | 0.372 | 0.925 | -0.123 | -0.466 | -0.521 |
| GCTAGCAGGCCATTTCGGTCACTCAATGACGGGC | 1.03 | 0.276 | 0.793 | 0.0509 | -0.116 | 0.245 | -0.53 | -0.487 |
| GCATATAGGTAGTACAAGGTGAAAGTCCGATTGT | 0.817 | 0.404 | 0.395 | 0.422 | 0.53 | 3.23 | 1.02 | 0.0912 |
| ACTATTAGTTGACTGAGGGCAACCGATACGACGC | 1.72 | 0.837 | 1.38 | 1 | 0.572 | 1.91 | 1.06 | 1.71 |
| TCTAGTTGGTCACGGAGATCACACACGACGGGTA | 1.07 | 1.07 | 1.4 | 0.762 | 1.19 | 0.155 | 0.328 | 0.211 |
